The text below walks through data of PubChem BioAssay AID2315 (National Center for Advancing Translational Sciences (NCATS), 2010).

The inhibition is the relative decrease from the control value, in per cent.

Screen size: about 290,000 compounds; about 27,000 (9.3%) were called active. No stated cut-off is given here; in the data, active means inhibition mostly above about 28% (no sharp cut-off); inactive means mostly below about 43%. Only a selection was taken, and actives are over-represented in it overall.

This test can be described thus: A qHTS for Small Molecule Inhibitors of Shiga Toxin. Further: 0% is about no effect. The conditions noted are these: Vero cells, Shiga toxin protein synthesis inhibition reporter; at 38.7 µM, active compounds read high.
In the case of `O=S(=O)(c1ccccc1)c1nc(-c2ccccc2)oc1NCCCN1CCOCC1`, the inhibition was -13.1% (inactive).

Turning to `COc1ccc(CCNC(=O)CCNS(=O)(=O)c2cc(Br)cnc2N)cc1OC`, the inhibition was -6.21% (inactive).

In the case of `CN1CCN(CC(=O)Nc2sc3c(c2C#N)CCC(C(C)(C)C)C3)CC1` (stereo not drawn), the inhibition is -10.4% (inactive).

As to `COc1cc(/C=C(\C#N)c2nc3ccccc3[nH]2)ccc1O`, the inhibition was 55.7% (active).

With `O=C(N/N=C/c1ccc(Cl)c(Cl)c1)c1ccc2nc[nH]c2c1`, the inhibition is 23.8% (inactive).

In the case of `N#CC1=C(N)Oc2c(c(=O)oc3ccccc23)C1c1ccccc1OC(=O)c1cccs1` (stereo not drawn), the inhibition was -8.1% (inactive).

With `O=c1ccc2cc(S(=O)(=O)Nc3ccccc3F)ccc2o1`, the inhibition was -8.1% (inactive).

As for `CCC(C)c1ccccc1NC(=O)CN(C)CC(=O)Nc1ccccc1SC` (stereo not drawn), the inhibition was -5.67% (inactive).

For `O=C(N/N=C/c1ccccn1)c1cccnc1`, the inhibition is 39.2% (active).

With `COC(=O)Nc1nc2ccc(Sc3ccccc3)cc2[nH]1`, the inhibition was 76.6% (active).

On to `COc1cccc(NC(=O)C(=O)c2cn(CC(=O)N3CCOCC3)c3ccccc23)c1`, for which the inhibition is 92.3% (active).

`CC1CCN(S(=O)(=O)c2ccc(NC(=O)C3CC(=O)N(c4ccccc4)C3)cc2)CC1` (stereo not drawn): the inhibition is -4.69% (inactive).

In the case of `O=C1CSC(=S)N1c1ccc(Cl)c(Cl)c1`, the inhibition is 24.6% (inactive).

Turning to `C=CCn1c(=O)c(C(=O)NCc2ccc3c(c2)OCO3)c(O)c2ccccc21`, the inhibition was -10.5% (inactive).

For `COc1cc(/C=N/NC(=S)Nc2cccnc2)cc(OC)c1O`, the inhibition is -4.42% (inactive).

On to `Cc1cccc(C(=O)NC(=S)N(C)C2CCCCC2)c1`, for which the inhibition was 117% (active).

With `Cc1ccccc1Nc1nc(N)nc(CSc2nnc3ccccn23)n1`, the inhibition was 37.1% (inactive).

`COc1ccc(C)cc1Nc1nc(C)nc2c1oc1ccccc12`: the inhibition was 2.95% (inactive).

As for `CC(=O)c1nn(-c2cccc(C(F)(F)F)c2)c(=O)[nH]c1=O`, the inhibition was 21.6% (inactive).

Take `N/C(Cc1ccc([N+](=O)[O-])cc1)=N\OC(=O)COc1ccc2ccccc2c1`: the inhibition was 12.2% (inactive).

With `C/C(=N/NC(=O)c1ccn(C)n1)c1ccncc1`, the inhibition is 81.2% (active).

Take `CN(Cc1ccccc1)C(=O)COc1ccccc1`: the inhibition was 60.6% (active).

Regarding `COc1ccc(/C=C/c2c(-c3cccc(C)c3)oc3ccc(-c4ccc5c(c4)OCO5)cc23)cc1`, the inhibition is -4.7% (inactive).

With `COc1cccc(NC(=O)c2cc(S(=O)(=O)N3CCc4ccccc43)cn2C)c1`, the inhibition is 7.48% (inactive).

For `O=C(Nc1ccc2oc(-c3ccc4ccccc4c3)nc2c1)c1cccs1`, the inhibition is 80.9% (active).

As to `CCC(=O)Nc1ccc(C(=O)Nc2cc(C)on2)cc1`, the inhibition is 37.1% (inactive).

Take `O=C(Cc1ccc(Cl)cc1)NCc1nc(-c2ccccc2)no1`: the inhibition is -5.48% (inactive).

On to `Cc1cc(C(F)(F)F)nc(SCC(=O)Nc2nccs2)n1`, for which the inhibition is -9.67% (inactive).

Regarding `CCOC(=O)c1cc2cc3ccccc3cc2oc1=O`, the inhibition was 43.1% (active).

With `NC(=O)C1CCCN(CC(=O)N2CCN(c3ccccc3)CC2)C1` (stereo not drawn), the inhibition is -5.2% (inactive).

For the molecule `COc1ccc(N2CCC(N3CCN(C)C(CCO)C3)CC2)cc1` (stereo not drawn), the inhibition was 0.592% (inactive).

On to `Cc1cc(C)c(S(=O)(=O)Nc2c(C)n(C)n(-c3ccccc3)c2=O)cc1[N+](=O)[O-]`, for which the inhibition was -11.7% (inactive).

Regarding `COCCNC(=O)c1ccccc1NS(=O)(=O)c1ccc(C)c([N+](=O)[O-])c1`, the inhibition is -5.37% (inactive).

Turning to `Cc1nnc(C)n1/N=C/c1ccc(C(C)C)cc1`, the inhibition was -9.61% (inactive).

Regarding `Cc1nn(Cc2ccccc2)c(Cl)c1C(=O)OC1CCOC1=O` (stereo not drawn), the inhibition was -17.1% (inactive).

`C/C(N)=C(/C#N)C(=O)COC(=O)c1cc(-c2ccccc2)nc2ccc(Br)cc12`: the inhibition was -3.47% (inactive).

Turning to `Clc1ccc(Cc2nnc(-c3cccs3)o2)cc1`, the inhibition was 12.1% (inactive).

For `CCN(C(=O)Cc1c(C(=O)O)n(CC)c2ccccc12)c1ccccc1C`, the inhibition is 1.61% (inactive).

With `COc1ccc(CN(C)C(=O)Cc2ccsc2)c(OC)c1OC`, the inhibition was -10.3% (inactive).

In the case of `FC(F)(F)c1cnc(Oc2ccccc2-c2nnc(-c3ccc(Cl)cc3)o2)c(Cl)c1`, the inhibition is 5.98% (inactive).

On to `COc1ccc(CN2CCCC(C(=O)N3CCCCC3)C2)cc1` (stereo not drawn), for which the inhibition was -9.61% (inactive).

For the molecule `COc1cccc(C(=O)NNC(=O)c2ccccc2Br)c1`, the inhibition is -5.95% (inactive).

Turning to `CCC(=O)c1cc2c(cc1NC(=O)c1cccs1)OCCO2`, the inhibition is -21.9% (inactive).

For the molecule `CC1C/C(=N/NC(=O)c2cccs2)CC(C)(C)C1` (stereo not drawn), the inhibition was 84.1% (active).

As for `C/C(=N\NC(=S)Nc1ccc(C)cc1)c1cc2ccccc2o1`, the inhibition is 30.5% (inactive).

Take `CN(C)c1ccc(/C=C2\NC(=S)N(Cc3ccccc3)C2=O)cc1`: the inhibition is 3.47% (inactive).

As to `COCCNC(=O)c1ccc(S(=O)(=O)c2ccc(Cl)cc2)c(NC(C)=O)c1`, the inhibition is -11.4% (inactive).

On to `Cc1nc(-c2ccc(F)cc2)c(CC(=O)N2CCN(S(=O)(=O)c3ccc(F)cc3)CC2)s1`, for which the inhibition is 26.6% (inactive).

For the molecule `O=C(CN1CCCCCC1)Nc1ccc(Cl)cc1F`, the inhibition was 1.73% (inactive).

On to `CC(C(=O)c1ccc(-c2ccccc2)cc1)[n+]1cccc(Br)c1` (stereo not drawn), for which the inhibition is -5.48% (inactive).

`CCC(O)C1CCN(Cc2cn(-c3ccc(OC)cc3)nc2-c2cccc(F)c2)CC1` (stereo not drawn): the inhibition was 50.9% (inactive).

As for `CN1CCN(S(=O)(=O)c2ccc(NC(=S)NC(=O)C3CC3)cc2)CC1`, the inhibition is 11.7% (inactive).

For the molecule `COc1ccc(CNc2cc(C)cc(C)c2)cc1OC`, the inhibition was -14.7% (inactive).

As for `Cc1cccc(C2c3[nH]c4ccccc4c3CCN2C(=O)c2cc(-c3cccn3C)n[nH]2)n1` (stereo not drawn), the inhibition was -3.12% (inactive).

In the case of `Cc1cccc(NC(=S)Nc2ccc(Br)cc2)c1`, the inhibition is 36.6% (inactive).

For the molecule `O=C(Nc1ccccc1-c1ccccc1)c1cccs1`, the inhibition was -12.5% (inactive).

For `Cc1cc(C)n(-c2ccc(NC(=O)C3CCCCN3C(=O)c3cccs3)cc2)n1` (stereo not drawn), the inhibition is 11% (inactive).

With `CCCCN(CC)C(=O)C1CCCN(S(=O)(=O)c2cccc3nsnc23)C1` (stereo not drawn), the inhibition is -4.85% (inactive).

As to `Cc1cc(/C=N/n2cnnc2)c(C)n1-c1cccc(C(=O)O)c1`, the inhibition is 26.3% (inactive).

For `O=C(Cn1c(=O)n(CC2CS2)c2ccccc21)N1CCCCC1` (stereo not drawn), the inhibition is -7.24% (inactive).

As for `COc1ccc(OC)c(/C(C)=N\NC(=O)c2cc3cc(Cl)ccc3n2C)c1`, the inhibition is -10.1% (inactive).

In the case of `O=C1CSC(=S)N1c1ccc(O)cc1`, the inhibition is -10.4% (inactive).

For `Cc1cc(C)cc(NS(=O)(=O)c2ccc(F)cc2)c1`, the inhibition is 8.8% (inactive).

Take `COc1cccc(CNc2nc3nc4c(c(=O)n3[nH]2)CCC4)c1`: the inhibition was -7.62% (inactive).

Consider `Cc1cccc(CC(=O)N2CCN=C2SCc2ccc([N+](=O)[O-])cc2)c1`, for which the inhibition was 2.92% (inactive).

Consider `CCOc1ccc(C(=O)Nc2cccc(-c3ccc4nncn4n3)c2)cc1`, for which the inhibition is 35.1% (inactive).

Consider `CCCS(=O)(=O)N1CCN=C1SCc1cccc(F)c1`, for which the inhibition is -4.79% (inactive).

For `Nc1nc(-c2sc3nc4c(cc3c2N)CCCC4)nc(N2CCOCC2)n1`, the inhibition is 58.2% (active).

Take `CC(=O)Oc1cc2c(C(=O)NCCN3CCOCC3)c(C)oc2c2ccccc12`: the inhibition was 44.7% (active).

In the case of `Nc1nc(-c2ccccc2)cc(-c2ccccc2)n1`, the inhibition was 30.7% (active).

For `O=C(CCc1nnc(CCCCc2ccccc2)o1)NC(c1cccnc1)C(F)(F)F` (stereo not drawn), the inhibition was -12.1% (inactive).

In the case of `c1csc(-c2nnc(COc3ccc4c(c3)OCO4)o2)c1`, the inhibition is 100% (active).

In the case of `CCC(NC(=O)c1cc(COc2ccc(F)c(F)c2)on1)c1ccncc1` (stereo not drawn), the inhibition was 52.5% (active).

For the molecule `O=C1N/C(=C/c2cccn2-c2ccccc2)C(=O)N1c1cccc(Cl)c1`, the inhibition was 60.1% (active).

With `Cc1[nH]c(C)c(S(=O)(=O)N2CCC(C)CC2)c1C(=O)N1CCCC1`, the inhibition was -4.27% (inactive).

As to `O=C(Oc1ccc2c(c1)CCC2)N1CCOCC1`, the inhibition was 97.3% (active).

`COc1ccc(NC(=O)CCCNC(=O)Cn2cnc3sc4c(c3c2=O)CCCC4)cc1OC`: the inhibition was -15.7% (inactive).

For the molecule `Cc1ccc(S(=O)(=O)N(C)C)cc1NC(=O)C1Cc2ccccc2CN1C(=O)c1ccco1` (stereo not drawn), the inhibition was -7.79% (inactive).

Turning to `CC(C)c1cc(C(=O)N/N=C/C(Br)=C/c2ccccc2)n[nH]1`, the inhibition was 47.5% (active).

With `COc1ccc(/C=C2\SC(=S)N(CCC(=O)Nc3ccccn3)C2=O)cc1OC`, the inhibition is -13.3% (inactive).

With `Cc1nc2cc(NC(=O)NC3CC3)ccc2n1C`, the inhibition was 27.2% (inactive).

In the case of `C[C@H](NC(=O)C1CC(=O)N(c2ccc3c(c2)OCO3)C1)C(=O)NCc1ccco1` (stereo partly drawn), the inhibition was -4.62% (inactive).

Regarding `Cc1n[nH]c(C)c1S(=O)(=O)N1CCCC(C(=O)Nc2ccc(Br)cc2)C1` (stereo not drawn), the inhibition was 3.93% (inactive).

Consider `CC(=O)Nc1ccc(C(=O)N(C2=NC(C)CS2)c2ccc(Cl)cc2)cc1` (stereo not drawn), for which the inhibition is 32.9% (inactive).

Take `Cc1ccc2c(=O)cc(C(=O)NCCc3ccc(S(N)(=O)=O)cc3)oc2c1C`: the inhibition was 3.06% (inactive).

For `O=c1c2c(-c3ccccc3)ccnc2[nH]n1-c1ccccc1`, the inhibition is 38.7% (inactive).

Take `CCn1c(SCC(=O)c2ccc(Cl)s2)nnc1-c1cccs1`: the inhibition is 73.6% (active).

Take `CCN(CC)c1ccc(C(=O)N/N=C(\C)c2cccc(OC)c2)cc1`: the inhibition is 22.3% (inactive).

For `COc1ccc(C)cc1NC(=S)N1CCOCC1`, the inhibition is -10.3% (inactive).

Consider `COc1cc(CC(=O)Nc2nc(-c3ccc(F)c(F)c3)cs2)cc(OC)c1OC`, for which the inhibition was -5.98% (inactive).

In the case of `Cc1ccc(S(=O)(=O)NCCC(=O)Nc2ccc(C)c(Cl)c2)cc1C`, the inhibition was -2.35% (inactive).

Consider `Cc1c(CN2CC[C@@H](N3CCN(c4ccccn4)CC3)[C@H](O)C2)[nH]c2ccc(F)cc12`, for which the inhibition is -5.39% (inactive).

With `CCc1c(O)nc(SCC(=O)N2CCCCC2)n(-c2ccccc2C)c1=O`, the inhibition is 13% (inactive).

`Cc1ccc(C2SCC(=O)N2c2ccccc2)cc1` (stereo not drawn): the inhibition is 23.4% (inactive).

`C/C(=N\NC(N)=S)c1ccncc1`: the inhibition was -3.77% (inactive).

Regarding `Cn1ncc(Br)c1C(=O)NC1CCCC1`, the inhibition was -7.94% (inactive).

Take `Cc1nc(C(=O)Nc2ccc(Cl)cc2)sc1C1(C)CC(c2ccccc2)=NO1` (stereo not drawn): the inhibition is -2.44% (inactive).

As for `Cc1ccc(C(=O)CNc2ccc(F)cc2)cc1`, the inhibition was 45.5% (active).

Regarding `COc1cc(/C=N\Nc2nc(-c3cccs3)c(NC(C)=O)s2)ccc1O`, the inhibition is 34% (inactive).

For the molecule `Cc1ccc(S(=O)(=O)N2CCN(C)CC2)cc1C(=O)NC1CCCCC1`, the inhibition was -5.78% (inactive).

Consider `CC(C)(C)c1ccc(C(CC(=O)O)NS(=O)(=O)Cc2ccccc2)cc1` (stereo not drawn), for which the inhibition is 17% (inactive).

Take `COCc1c(C(=O)N/N=C(\C)c2ccncc2)nnn1-c1nonc1N`: the inhibition was -3.05% (inactive).

For the molecule `O=C(Nc1ccn(Cc2ccccc2)n1)c1cccc(F)c1`, the inhibition was 63.4% (active).
